# Reference: PubChem BioAssay
# Unmarked numbers belong to inactive results. The list shows a part of the results. The source made the active and inactive calls.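 The calls were made as follows, unless noted: active = inhibition above the hit cutoff set in the earlier primary screen (cut at about 27% in these data); inactive = the rest.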
# Legend:
# [1] = target: Protein phosphatase methylesterase 1 (Homo sapiens) (UniProt Q9Y570); assay: human PME-1 methylesterase inhibition confirmation – biochemical, fluorescence polarization, FP-Rh probe, triplicate (AID 2171); conditions: recombinant PME-1, FP-Rh probe fluorescence polarization; at 5.9 µM; active compounds read high;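 also: 0% = enzyme with DMSO and 100% = wells lacking PME-1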
# [2] = target: Bcl-2-like protein 1 (Homo sapiens) (UniProt Q07817); assay: Bcl-xL BH3-peptide displacement, hit confirmation – biochemical, fluorescence polarization, counter-screen for MCL1 inhibitor project (AID 2166;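 active = inhibition above a cutoff equal to the mean inhibition of all tested compounds plus 3 SD, cut at about 30% in these data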); conditions: GST-Bcl-xL / FITC-Bim BH3 peptide FP binding; at 10.9 µM; active compounds read high
# [3] = target: Induced myeloid leukemia cell differentiation protein Mcl-1 (Homo sapiens) (UniProt Q07820); assay: MCL1-BIM peptide interaction disruptors – biochemical, fluorescence polarization, triplicate, confirmation (AID 2168;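 active = inhibition above the average of all tested compounds plus 3 SD, cut at about 40% in these data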;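 also: 0% = DMSO wells and 100% = unlabeled Bim-BH3 control peptide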); conditions: GST-MCL1 / FITC-Bim-BH3 fluorescence polarization; at 10.9 µM; active compounds read high
# [4] = target: Insulin-degrading enzyme (Homo sapiens) (UniProt P14735); assay: cellular IDE Abeta-cleavage inhibition – fluorescence polarization, HEK cells, FAbetaB substrate, confirmation (AID 435028;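 active = mean inhibition across triplicate wells above the cutoff set by the earlier primary insulin-degrading enzyme screen, cut at about 16% in these data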;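 also: 0% = DMSO wells and 100% = 60 µM reference IDE inhibitor Ii1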); conditions: at 5.59 µM, active compounds read high
# [5] = HEK cell viability loss – luminescence, cytotoxicity control for IDE inhibitor project (AID 449730; in the data active = inhibition above about 22%;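 also: 0% = vehicle wells and 100% = reference cytotoxic drug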); conditions: HEK293 cytotoxicity, ATP luminescence; at 5.59 µM; active compounds read high
# [6] = target: Oxysterols receptor LXR-beta (Homo sapiens) (UniProt P55055); assay: nonspecific reporter activation via LXR – cell-based, luminescence, HEK293, H. contortus campaign, counter-screen for hcDAF-12 agonist project, confirmation (AID 743027;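 active = mean percent activation of the reporter above a cutoff set as the average over tested compounds plus their standard deviation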); conditions: HEK293 Gal4-LXR tk-luc reporter, 24 h, at 6.8 µM, active compounds read high, normalized: DMSO 0%, positive control 100%
# [7] = tested on: Nuclear hormone receptor DAF-12 (Haemonchus contortus); assay: hcDAF-12 luciferase reporter activation, retest – cell-based, luminescence, HEK293, lit1-tk-luc, triplicate, confirmation (AID 743032;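 active = mean activation across triplicate tests above the threshold derived from the earlier primary screen, cut at about 5.5% in these data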;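 also: 0% = DMSO only wells and 100% = 3 µM Δ7-dafachronic acid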); conditions: HEK293 hcDAF-12 lit1-tk-luc reporter, at 6.8 µM, active compounds read high, % of Δ7-dafachronic acid response
# [8] = target: Nuclear receptor subfamily 5 group A member 2 (Homo sapiens) (UniProt O00482); assay: NR5A2 activity suppression in reporter cells – cell-based, luminescence, confirmation (AID 651613; in the data active = inhibition above about 42%;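 also: HEK293T cells co-transfected with LRH-1 and StAR promoter luciferase reporter; 0% = vehicle wells and 100% = parental cells lacking receptor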); conditions: cell-based LRH-1 luciferase reporter, inverse agonism; at 3.6 µM; active compounds read high
# [9] = target: Steroidogenic factor 1 (Homo sapiens) (UniProt Q13285); assay: inverse agonism at SF1 nuclear receptor – cell-based, luminescence, high throughput, counter-screen for LRH-1 inverse agonist project (AID 651614; in the data active = inhibition above about 44%;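 also: cells cotransfected with StAR promoter reporter and SF1 expression vector; 0% = vehicle on cells with receptor and 100% = vehicle on cells lacking receptor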); conditions: cell-based SF1 luciferase reporter, at 3.6 µM, active compounds read high
# [10] = target: Toll-like receptor 9 (Homo sapiens) (UniProt Q9NR96); assay: disruptors of TLR9 binding to MyD88 – cell-based, CHO, BLA complementation, fluorescence, triplicate, confirmation (AID 540250;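 active = mean inhibition across three repeats above about 21% taken from the earlier screen, limit read from the data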;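 also: blue over green emission ratio reports constitutive TLR9 MyD88 association via BLA complementation; 0% = DMSO vehicle wells and 100% = clavulanate BLA inhibitor wells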); conditions: CCF4 FRET ratio, at 4.98 µM, active compounds read high
# [11] = BLA reporter readout interference – cell-based, fluorescence, artefact control for TLR9-MyD88 binding inhibitor project (AID 540251;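 active = mean inhibition above a 50% cutoff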;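 also: counterscreen of TLR9-MyD88 hits on CMV-driven BLA in CHO-K1 cells; 0% = DMSO alone and 100% = clavulanate blocking BLA; higher means less blue over green ratio so more BLA blockade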); conditions: CHO-BLA cells, CCF4 FRET ratio, at 4.98 µM, active compounds read high
# [12] = CHO cell viability loss – luminescence, single concentration, cytotoxicity control for TLR9-MyD88 binding inhibitor project (AID 588336; in the data active = inhibition above about 11%); conditions: TLR9-MyD88 CHO cells cytotoxicity, at 4.98 µM, active compounds read high
# [13] = target: Receptor-interacting serine/threonine-protein kinase 2 (Homo sapiens) (UniProt O43353); assay: inhibitors of RIPK2 association with NOD2 – fluorescence, CHO cells, BLA complementation, triplicate, confirmation (AID 624370;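 active = mean inhibition across replicates above a set limit taken from the earlier primary screen, cut at about 21% in these data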;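 also: 0% = DMSO-only wells and the high end = clavulanate BLA-blocked wells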); conditions: CCF4 FRET, at 4.98 µM, active compounds read high
# [14] = BLA reporter readout interference – cell-based, CHO-K1 CMV-bla, CCF4 FRET, fluorescence, artefact control for NOD2-RIPK2 interaction inhibitor project, confirmation (AID 624371;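 active = mean inhibition above the low-control mean inhibition plus three low-control SD, cut at about 11% in these data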;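 also: 0% = DMSO only wells and 100% = clavulanate high control wells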); conditions: CCF4 FRET ratio, counterscreen, at 4.98 µM, active compounds read high
# [15] = reduced OD of T4-infected AddAB+ E. coli – absorbance, E. coli V3065, T4 phage, triplicate, AddAB inhibitor project, confirmation (AID 488942;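 active = mean inhibition above a set limit taken from the earlier primary screen, cut at about 13% in these data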;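 also: higher means less bacterial growth since AddAB block lets phage replicate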); conditions: E. coli V3065 expressing H. pylori AddAB, at 11.9 µM, active compounds read high, T4 phage with gene 2 nonsense mutations
# [16] = reduced OD of phage-infected RecBCD+ V66 E. coli – absorbance, mutant T4 phage, counter-screen for AddAB inhibitor project (AID 488955;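 active = mean inhibition above the mean of solvent-only control wells plus 3 SD, cut at about 4% in these data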;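 also: optical density read after an 18 h incubation at 37 °C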); conditions: OD growth, at 11.9 µM, active compounds read high
# [17] = bacterial growth inhibitors – absorbance, counter-screen for AddAB inhibitor project, confirmation (AID 488956; in the data active = inhibition above about 25%); conditions: bacterial viability, absorbance (AddAB counterscreen); at 11.9 µM; active compounds read high
# [18] = target: Serine protease HTRA1 (Homo sapiens) (UniProt Q92743); assay: confirming inhibition of human HTRA1 – biochemical, fluorescence polarization, confirmation (AID 540248;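 active = mean inhibition over three repeats above a set limit taken from the earlier primary screen, cut at about 37% in these data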;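 also: 0% = HTRA1 with DMSO and 100% = wells lacking HTRA1; inhibitors block probe binding so polarization drops and inhibition rises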); conditions: recombinant HTRA1, FP-rhodamine activity-based probe, at 5.96 µM, active compounds read high
# [19] = BSA probe fluorescence interference – biochemical, TAMRA-labeled BSA, counter-screen for TCR-CD3 interaction inhibitor project (AID 652035; in the data active = inhibition above about 23%;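 also: 0% = buffer low control and 100% = reference high control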); conditions: TAMRA-labeled BSA probe fluorescence counterscreen; at 9.4 µM; active compounds read high
# [20] = tested on: T-cell receptor (TCR)-CD3 interaction, human; assay: blockers of TCR binding to CD3 – biochemical, fluorescence, TAMRA-labeled TCR probe, confirmation (AID 652036; in the data active = inhibition above about 19%); conditions: TAMRA-labeled TCR probe fluorescence binding assay; at 9.4 µM; active compounds read high
# [21] = target: (Lyso)-N-acylphosphatidylethanolamine lipase (Mus musculus) (UniProt Q8VD66); assay: mouse ABHD4 hydrolase blockers, triplicate – biochemical, fluorescence polarization, confirmation (AID 720658;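 active = mean inhibition across replicates above the hit cutoff set in the primary screen, cut at about 30% in these data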;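 also: 0% = wild-type ABHD4 with DMSO and 100% = catalytically dead S159A mutant with DMSO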); conditions: purified mABHD4, FP-Rh probe fluorescence polarization; at 8.92 µM; active compounds read high
# [22] = target: Nuclear receptor coactivator 3 (Homo sapiens) (UniProt Q9Y6Q9); assay: NCOA3 GAL4-fusion reporter inhibition – cell-based, luminescence, quadruplicate, confirmation (AID 588792;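 active = mean inhibition over 43.08%, the solvent-only control mean plus 3 SD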;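 also: 0% = DMSO treated cells and 100% = gossypol at 36 µM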); conditions: HEK293 GAL4-SRC3 luciferase reporter, at 3.6 µM, active compounds read high
# [23] = tested on: transactivating tegument protein VP16 (Human herpesvirus 1), Gal4-VP16 luciferase reporter; assay: repression of VP16-driven luciferase reporter – cell-based, luminescence, high throughput, counter-screen for SRC3 inhibitor project (AID 588794; in the data active = inhibition above about 30%); conditions: mammalian cells, at 3.6 µM, active compounds read high
# [24] = target: Nuclear receptor coactivator 1 (Homo sapiens) (UniProt Q15788); assay: NCOA1 GAL4-fusion reporter inhibition – cell-based, luminescence, quadruplicate, confirmation (AID 588820;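 active = mean inhibition above 46.68%, the untreated control wells mean plus 3 SD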;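 also: 0% = DMSO wells and 100% = gossypol 36 µM treated wells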); conditions: HEK293 GAL4-SRC1 luciferase reporter, at 3.6 µM, active compounds read high
# [25] = repression of VP16-driven luciferase reporter – cell-based, luminescence, high throughput, counter-screen for SRC1 inhibitor project (AID 588824; in the data active = inhibition above about 25%); conditions: cell-based VP16 transactivation luciferase luminescence; at 3.6 µM; active compounds read high
# [26] = StAR promoter reporter inhibitors, counter-screen for LRH-1 inverse agonist project, cell-based, luminescence, high throughput (AID 651611; in the data active = inhibition above about 28%); conditions: StAR promoter luciferase reporter counterscreen, at 3.6 µM, active compounds read high
# [27] = compounds suppressing VP16-driven luciferase signal – cell-based, luminescence, high throughput, counter-screen for LRH-1 inverse agonist project (AID 651615; in the data active = inhibition above about 33%); conditions: Gal4-VP16 luciferase reporter cells, at 3.6 µM, active compounds read high
# [28] = target: Protein-arginine deiminase type-4 (Homo sapiens) (UniProt Q9UM07); assay: protein arginine deiminase 4 blockade, retest – biochemical, fluorescence polarization, confirmation (AID 488796;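 active = mean inhibition across replicates above the hit cutoff set by the earlier primary screen, cut at about 15% in these data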;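 also: inhibitors block active-site labeling by the probe so polarization falls; 0% = PAD4 with probe and DMSO and 100% = probe without PAD4 enzyme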); conditions: recombinant PAD4, RCA probe fluorescence polarization; at 6.36 µM; active compounds read high
# [29] = reduced OD of V66 E. coli with T4 gene 2 phage – absorbance, RecBCD inhibitor project, confirmation (AID 651982;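 active = mean inhibition over triplicates exceeding the hit threshold derived in the original primary screen, cut at about 11% in these data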); conditions: E. coli V66 + T4 2- phage, growth OD; at 11.9 µM; active compounds read high
# [30] = bacterial growth inhibition – absorbance, high throughput, counter-screen for RecBCD inhibitor project (AID 651983; in the data active = inhibition above about 20%;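 also: E. coli strain V66 grown with compound alone and no phage infection; 0% = bacteria with DMSO vehicle only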); conditions: E. coli viability, absorbance (OD) growth; at 11.9 µM; active compounds read high
# [31] = reduced optical density, T4-challenged addAB+ bacteria – absorbance, E. coli V3065, T4 phage, counter-screen for RecBCD inhibitor project, confirmation (AID 651984;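 active = mean inhibition above the solvent-only control wells' mean plus 3 SD, cut at about 22% in these data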;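 also: higher means less bacterial growth from phage killing when AddAB is blocked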); conditions: E. coli expressing H. pylori AddAB + T4 phage, OD growth; at 11.9 µM; active compounds read high; gene 2 mutant T4, recBCD-deleted host
# Sequence of Nuclear receptor subfamily 5 group A member 2 (Homo sapiens) (O00482 whole entry, looked up): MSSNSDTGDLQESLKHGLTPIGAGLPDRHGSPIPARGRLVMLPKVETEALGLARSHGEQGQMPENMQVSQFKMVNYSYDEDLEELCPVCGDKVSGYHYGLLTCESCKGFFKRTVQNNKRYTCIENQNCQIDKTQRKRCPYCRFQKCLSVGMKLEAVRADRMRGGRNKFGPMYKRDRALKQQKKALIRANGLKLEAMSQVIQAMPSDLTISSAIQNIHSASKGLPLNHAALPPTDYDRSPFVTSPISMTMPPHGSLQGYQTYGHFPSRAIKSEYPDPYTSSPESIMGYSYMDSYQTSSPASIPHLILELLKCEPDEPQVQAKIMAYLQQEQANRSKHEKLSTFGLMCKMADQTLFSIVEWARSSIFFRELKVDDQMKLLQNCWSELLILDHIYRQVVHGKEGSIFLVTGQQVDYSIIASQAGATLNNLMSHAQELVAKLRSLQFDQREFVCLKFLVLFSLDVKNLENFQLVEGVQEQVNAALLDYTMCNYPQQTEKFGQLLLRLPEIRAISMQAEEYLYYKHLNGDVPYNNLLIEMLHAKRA
# Sequence of Bcl-2-like protein 1 (Homo sapiens) (Q07817 whole entry, looked up): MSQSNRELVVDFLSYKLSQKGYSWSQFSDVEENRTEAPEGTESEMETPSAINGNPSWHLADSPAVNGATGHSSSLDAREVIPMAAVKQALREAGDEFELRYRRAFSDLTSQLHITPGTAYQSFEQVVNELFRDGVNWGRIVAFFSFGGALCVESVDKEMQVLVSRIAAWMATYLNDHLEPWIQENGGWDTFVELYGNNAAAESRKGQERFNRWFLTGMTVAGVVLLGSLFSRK
# Sequence of Steroidogenic factor 1 (Homo sapiens) (Q13285 whole entry, looked up): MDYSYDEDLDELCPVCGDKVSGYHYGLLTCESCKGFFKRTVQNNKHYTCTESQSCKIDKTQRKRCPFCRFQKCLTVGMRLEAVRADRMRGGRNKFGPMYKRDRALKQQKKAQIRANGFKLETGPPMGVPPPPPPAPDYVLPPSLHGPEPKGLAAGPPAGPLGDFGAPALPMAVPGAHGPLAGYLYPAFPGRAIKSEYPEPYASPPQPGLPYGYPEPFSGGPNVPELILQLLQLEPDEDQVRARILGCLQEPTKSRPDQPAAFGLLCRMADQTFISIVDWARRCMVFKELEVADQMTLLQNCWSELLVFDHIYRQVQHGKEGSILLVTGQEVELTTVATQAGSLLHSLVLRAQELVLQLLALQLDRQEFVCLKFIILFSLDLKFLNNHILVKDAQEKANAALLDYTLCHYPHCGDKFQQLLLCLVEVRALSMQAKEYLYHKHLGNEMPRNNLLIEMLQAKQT
# Sequence of Protein phosphatase methylesterase 1 (Homo sapiens) (Q9Y570 whole entry, looked up): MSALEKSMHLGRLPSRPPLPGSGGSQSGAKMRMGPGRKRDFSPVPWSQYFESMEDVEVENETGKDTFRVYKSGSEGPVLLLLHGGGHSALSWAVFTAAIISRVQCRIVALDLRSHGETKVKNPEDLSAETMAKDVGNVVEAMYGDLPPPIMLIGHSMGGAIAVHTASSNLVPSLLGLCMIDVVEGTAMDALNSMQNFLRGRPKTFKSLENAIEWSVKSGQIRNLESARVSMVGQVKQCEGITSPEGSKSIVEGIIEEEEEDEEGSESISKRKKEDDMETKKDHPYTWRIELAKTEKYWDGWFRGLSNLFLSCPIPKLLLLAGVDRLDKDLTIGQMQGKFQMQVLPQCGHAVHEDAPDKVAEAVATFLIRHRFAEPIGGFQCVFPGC
# Sequence of Induced myeloid leukemia cell differentiation protein Mcl-1 (Homo sapiens) (Q07820 whole entry, looked up): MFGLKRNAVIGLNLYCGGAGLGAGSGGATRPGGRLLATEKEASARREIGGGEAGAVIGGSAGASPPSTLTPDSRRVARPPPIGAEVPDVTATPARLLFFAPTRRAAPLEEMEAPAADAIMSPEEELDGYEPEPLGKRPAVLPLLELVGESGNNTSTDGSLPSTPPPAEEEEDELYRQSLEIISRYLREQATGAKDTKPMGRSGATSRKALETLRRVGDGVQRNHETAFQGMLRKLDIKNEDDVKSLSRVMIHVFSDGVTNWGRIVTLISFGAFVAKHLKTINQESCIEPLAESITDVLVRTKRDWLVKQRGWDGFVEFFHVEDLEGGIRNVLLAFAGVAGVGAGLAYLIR
# Sequence of Nuclear receptor coactivator 3 (Homo sapiens) (Q9Y6Q9 whole entry, looked up, the tested form may be a part): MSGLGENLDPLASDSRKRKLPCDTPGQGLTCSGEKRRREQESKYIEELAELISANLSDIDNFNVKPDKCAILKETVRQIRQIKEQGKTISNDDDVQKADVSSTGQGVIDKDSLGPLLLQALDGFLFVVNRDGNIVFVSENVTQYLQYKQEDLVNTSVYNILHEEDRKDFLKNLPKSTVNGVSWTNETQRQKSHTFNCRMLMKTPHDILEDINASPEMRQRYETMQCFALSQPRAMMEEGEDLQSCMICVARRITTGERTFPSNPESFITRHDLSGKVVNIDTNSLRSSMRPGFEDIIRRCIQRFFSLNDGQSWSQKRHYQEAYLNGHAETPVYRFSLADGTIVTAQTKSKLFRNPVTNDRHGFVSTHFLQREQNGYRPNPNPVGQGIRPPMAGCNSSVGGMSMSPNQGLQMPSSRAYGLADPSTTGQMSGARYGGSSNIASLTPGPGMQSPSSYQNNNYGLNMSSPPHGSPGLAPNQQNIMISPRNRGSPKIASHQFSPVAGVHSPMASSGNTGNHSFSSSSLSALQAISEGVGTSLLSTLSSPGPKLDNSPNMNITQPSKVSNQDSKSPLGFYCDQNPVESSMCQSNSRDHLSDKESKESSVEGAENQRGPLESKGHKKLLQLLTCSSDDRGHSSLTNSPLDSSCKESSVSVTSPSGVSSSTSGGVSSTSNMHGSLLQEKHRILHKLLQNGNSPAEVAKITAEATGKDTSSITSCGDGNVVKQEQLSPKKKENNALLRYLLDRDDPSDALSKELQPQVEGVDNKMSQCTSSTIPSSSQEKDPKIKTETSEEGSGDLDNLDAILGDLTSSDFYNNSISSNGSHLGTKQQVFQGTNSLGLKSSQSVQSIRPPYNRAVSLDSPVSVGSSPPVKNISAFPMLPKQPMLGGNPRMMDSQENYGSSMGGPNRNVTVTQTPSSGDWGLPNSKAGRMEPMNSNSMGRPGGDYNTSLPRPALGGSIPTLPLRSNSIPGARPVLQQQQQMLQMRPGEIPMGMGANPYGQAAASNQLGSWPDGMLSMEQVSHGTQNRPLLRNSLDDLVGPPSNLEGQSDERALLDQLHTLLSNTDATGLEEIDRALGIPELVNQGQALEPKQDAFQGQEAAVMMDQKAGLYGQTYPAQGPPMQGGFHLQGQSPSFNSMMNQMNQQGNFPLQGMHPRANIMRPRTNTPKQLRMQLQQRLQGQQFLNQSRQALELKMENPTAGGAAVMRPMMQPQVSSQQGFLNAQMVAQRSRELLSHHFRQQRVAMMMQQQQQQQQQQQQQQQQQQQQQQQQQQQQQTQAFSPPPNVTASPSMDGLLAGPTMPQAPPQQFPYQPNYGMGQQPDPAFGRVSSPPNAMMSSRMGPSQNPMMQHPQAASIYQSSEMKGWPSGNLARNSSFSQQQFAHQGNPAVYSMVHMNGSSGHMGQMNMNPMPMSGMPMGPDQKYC
# Sequence of Insulin-degrading enzyme (Homo sapiens) (P14735 whole entry, looked up): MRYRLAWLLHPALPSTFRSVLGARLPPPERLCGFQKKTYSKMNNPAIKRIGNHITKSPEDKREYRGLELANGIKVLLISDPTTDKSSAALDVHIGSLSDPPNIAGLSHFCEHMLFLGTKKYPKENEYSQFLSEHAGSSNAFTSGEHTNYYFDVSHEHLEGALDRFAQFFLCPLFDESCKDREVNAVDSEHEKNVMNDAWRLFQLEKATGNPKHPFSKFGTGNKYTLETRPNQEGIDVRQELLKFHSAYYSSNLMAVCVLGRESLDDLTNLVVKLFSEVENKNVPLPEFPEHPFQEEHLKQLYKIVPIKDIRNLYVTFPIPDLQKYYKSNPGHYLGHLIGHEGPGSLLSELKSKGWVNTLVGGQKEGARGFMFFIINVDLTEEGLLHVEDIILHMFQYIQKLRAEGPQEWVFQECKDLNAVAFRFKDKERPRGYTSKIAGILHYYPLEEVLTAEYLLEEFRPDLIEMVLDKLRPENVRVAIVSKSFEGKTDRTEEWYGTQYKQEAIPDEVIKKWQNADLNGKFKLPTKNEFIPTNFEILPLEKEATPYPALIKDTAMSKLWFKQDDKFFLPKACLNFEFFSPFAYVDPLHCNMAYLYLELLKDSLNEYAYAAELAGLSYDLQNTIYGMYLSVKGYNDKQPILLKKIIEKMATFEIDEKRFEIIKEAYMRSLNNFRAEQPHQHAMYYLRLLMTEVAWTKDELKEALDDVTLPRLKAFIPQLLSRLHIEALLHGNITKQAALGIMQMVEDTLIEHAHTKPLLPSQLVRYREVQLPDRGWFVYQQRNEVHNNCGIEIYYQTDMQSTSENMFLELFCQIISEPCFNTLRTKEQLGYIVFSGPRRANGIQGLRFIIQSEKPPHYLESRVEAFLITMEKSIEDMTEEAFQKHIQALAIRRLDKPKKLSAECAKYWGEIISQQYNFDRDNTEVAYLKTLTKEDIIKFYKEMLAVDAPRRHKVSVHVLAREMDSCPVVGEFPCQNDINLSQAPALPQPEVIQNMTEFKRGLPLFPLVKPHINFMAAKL
# Sequence of Oxysterols receptor LXR-beta (Homo sapiens) (P55055 whole entry, looked up, the tested form may be a part): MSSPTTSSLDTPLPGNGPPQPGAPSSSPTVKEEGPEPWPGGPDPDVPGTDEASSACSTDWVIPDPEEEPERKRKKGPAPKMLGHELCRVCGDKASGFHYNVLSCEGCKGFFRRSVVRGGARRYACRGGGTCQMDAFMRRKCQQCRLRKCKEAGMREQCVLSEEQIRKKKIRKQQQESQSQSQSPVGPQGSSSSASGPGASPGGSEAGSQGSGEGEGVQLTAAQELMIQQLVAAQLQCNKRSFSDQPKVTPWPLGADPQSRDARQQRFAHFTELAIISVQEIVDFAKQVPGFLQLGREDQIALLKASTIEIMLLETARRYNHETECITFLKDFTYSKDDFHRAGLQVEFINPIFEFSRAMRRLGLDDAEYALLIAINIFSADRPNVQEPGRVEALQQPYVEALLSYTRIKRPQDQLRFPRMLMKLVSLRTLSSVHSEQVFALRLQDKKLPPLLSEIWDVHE
smiles,measurement,setting,value
O=C(O)CSc1cc(NS(=O)(=O)c2ccc(Cl)cc2)c2ccccc2c1O,inhibition,[1],14.2%
CC1=NN(c2ccccc2)C(=O)/C1=C/c1c(O)n(-c2ccc(F)c(Cl)c2)[nH]c1=O,inhibition,[1],49% (active)
Cc1cc(NS(=O)(=O)c2ccc(Nc3nc(-c4sc(NC(=O)c5ccccc5)nc4C)cs3)cc2)no1,inhibition,[1],70.6% (active)
Cc1[nH]c2c(C)cccc2c1CCNC(=O)c1ccc2c(c1[N+](=O)[O-])C(=O)c1ccccc1C2=O,inhibition,[1],75.1% (active)
COc1ccc2[nH]c(O)c(N=NC(=O)c3ccc(NS(=O)(=O)c4cccs4)cc3)c2c1,inhibition,[1],19.4%
O=C(Nc1ccc(N2CCOCC2)cc1)Nc1ccc2nc(-c3ccco3)c(-c3ccco3)nc2c1,inhibition,[1],39.5% (active)
Cc1cc(C)c(/C=C2\C(=O)Nc3ccccc32)[nH]1,inhibition,[2],147% (active)
same,inhibition,[3],168% (active)
same,inhibition,[4],83.6% (active)
same,inhibition,[5],5.65%
same,activation,[6],0.33%
same,activation,[7],7.13% (active)
COCCCNc1c2c3c(cccc3[nH]c1=O)C(=O)c1ccccc1-2,inhibition,[1],133% (active)
CC[C@]1(O)C[C@@H]2CN(CCc3c([nH]c4ccccc34)[C@@](C(=O)OC)(c3cc4c(cc3OC)N(C)[C@H]3[C@@](O)(C(=O)OC)[C@H](OC(C)=O)[C@]5(CC)C=CCN6CC[C@]43[C@@H]65)C2)C1,inhibition,[2],27.1%
same,inhibition,[3],35.2%
same,inhibition,[8],42.5% (active)
same,inhibition,[9],61.2% (active)
COc1cc2c(C#N)c(N3CCN(c4ccccc4OC)CC3)nc(N)c2c(N)n1,inhibition,[1],78% (active)
Nc1cccc2c1C(=O)N(Cc1nnc(-c3ccccc3Br)o1)C2=O,inhibition,[2],51.2% (active)
same,inhibition,[3],69% (active)
same,inhibition,[10],16.4%
same,inhibition,[11],19.9%
same,inhibition,[12],3.2%
same,inhibition,[13],37.4% (active)
same,inhibition,[14],41.6% (active)
O=c1ccc2c(-c3ccccc3S(=O)(=O)O)c3ccc(O)c(O)c3oc-2c1O,inhibition,[2],82.9% (active)
same,inhibition,[3],67.6% (active)
same,inhibition,[15],7.55%
same,inhibition,[16],11% (active)
same,inhibition,[17],2.03%
same,inhibition,[18],-1.72%
same,inhibition,[19],-101%
same,inhibition,[20],-20.4%
same,inhibition,[21],-24.3%
CC12CCC(C(=O)N(NC(=O)c3ccccc3O)C1=O)C2(C)C (stereo not given),inhibition,[2],10.1%
same,inhibition,[3],41.1% (active)
same,inhibition,[19],23.1% (active)
same,inhibition,[20],30% (active)
O=C(Nc1ccc(N2CCOCC2)cc1)Nc1ccc(Cl)c(Cl)c1,inhibition,[1],21.4%
Cc1cccn2c(=O)c3cc(C(=O)NCCN4CCOCC4)c(=N)n(Cc4cccnc4)c3nc12,inhibition,[2],55.8% (active)
same,inhibition,[3],65.7% (active)
same,inhibition,[22],22.5%
same,inhibition,[23],20.1%
same,inhibition,[24],24.4%
same,inhibition,[25],17.3%
same,inhibition,[26],21.2%
same,inhibition,[8],57.8% (active)
same,inhibition,[9],49.1% (active)
same,inhibition,[27],28.6%
CC(=O)N1CCN(c2ccc(NC(=S)NC(=O)COc3ccc(C(C)(C)C)cc3)cc2)CC1,inhibition,[1],26.1%
CCCC1OC23CCCCC2C(C#N)(C#N)C1(C#N)C(=N)O3 (stereo not given),inhibition,[2],19.5%
same,inhibition,[3],21%
same,inhibition,[19],20%
same,inhibition,[20],10.8%
COC(=O)c1cccc(C#CC(NP(=O)(c2ccccc2)c2ccccc2)c2ccccc2)c1 (stereo not given),inhibition,[1],35.1% (active)
CCN(CC)S(=O)(=O)c1cc(NC(=O)C(C)N2CCN(c3ccccn3)CC2)ccc1C (stereo not given),inhibition,[1],18.6%
Cc1ccc(NS(=O)(=O)c2ccc3c(c2)C(=O)c2ccccc2C3=O)c(C)c1,inhibition,[1],24.5%
CCOc1cc(CNc2ccc(O)cc2)ccc1OCc1ccc(Cl)cc1Cl,inhibition,[1],13.2%
Nc1ccc(O)c2c1C(=O)c1ccccc1C2=O,inhibition,[1],46.5% (active)
CCN1CC=C2C(C#N)=C(N)C(C#N)(C#N)[C@H](c3ccoc3)[C@H]2C1,inhibition,[2],97.5% (active)
same,inhibition,[3],114% (active)
same,inhibition,[28],10.3%
COc1ccc(N=Nc2nc(-c3ccccc3)c(-c3ccccc3)[nH]2)cc1,inhibition,[1],10.8%
CC1=C([N+](=O)[O-])C(c2cccc(Br)c2)C2=C(N1)c1ccccc1C2=O (stereo not given),inhibition,[1],11.9%
COc1ccc(Nc2nc(-c3cccnc3)nc3ccccc23)cn1,inhibition,[2],90.3% (active)
same,inhibition,[3],114% (active)
same,inhibition,[26],28.2% (active)
same,inhibition,[8],43.9% (active)
same,inhibition,[9],53.2% (active)
same,inhibition,[27],-10.3%
C=C1c2c(Cl)ccc(O)c2C(O)=C2C(=O)[C@]3(O)C(O)=C(C(N)=O)C(=O)[C@@H](N(C)C)[C@@H]3[C@@H](O)C12 (stereo not given in full),inhibition,[2],37.7% (active)
same,inhibition,[3],79% (active)
same,inhibition,[15],102% (active)
same,inhibition,[16],101% (active)
same,inhibition,[17],104% (active)
same,inhibition,[29],102% (active)
same,inhibition,[30],105% (active)
same,inhibition,[31],104% (active)
same,inhibition,[19],-9.22%
same,inhibition,[20],20.7% (active)
